Laboratory results published in the supplement of paper PMC4022240.
± gives the standard deviation.

T1: HaloTag-ATRX ADD domain (163-292)
T1 chain: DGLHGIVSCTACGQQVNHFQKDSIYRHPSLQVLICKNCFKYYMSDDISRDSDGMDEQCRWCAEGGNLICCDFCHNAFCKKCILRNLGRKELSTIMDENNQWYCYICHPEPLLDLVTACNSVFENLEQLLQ


Target: T1, HaloTag-ATRX ADD domain (163-292)
Test: peptide microarray binding signal (635 nm), min-max normalized on array (fraction of array maximum); higher = stronger binding
Settings: peptide region: Unmod H4 variant; binder concentration: 50 nM
Summary of the method: (§1)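 Arrays carried histone 13-mer peptide–cellulose conjugates printed in triplicate on nitrocellulose alongside a Cy3 tracer. After overnight blocking at 4°C, they were incubated for 1 h at 4°C with biotin-labelled HaloTag reader fusions (10 nM to 1 μM) plus streptavidin-Alexa Fluor 647, or with rabbit histone antibodies (1:10,000 to 1:2,000) plus anti-rabbit Alexa 647. Scanning on an Axon GenePix 4000B used 635 nm for signal and 532 nm for misprints. The binding signal reported is each triplicate's mean spot intensity after per-library min-max scaling.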

Row | Binder | peptide microarray binding signal
1 | KRHRKVLRDNIQG [Unmod H4 variant K R H R K V L R D N I Q G] | 0.00636 ± 0.00015
2 | VLRDNIQGITKPA [Unmod H4 variant V L R D N I Q G I T K P A] | 0.0154 ± 0.00068
3 | IQGITKPAIRRLA [Unmod H4 variant I Q G I T K P A I R R L A] | 0.0496 ± 0.0034
4 | GGVKRISGLIYEE [Unmod H4 variant G G V K R I S G L I Y E E] | 0.00323 ± 0.00011
5 | ISGLIYEETRGVL [Unmod H4 variant I S G L I Y E E T R G V L] | 0.00266 ± 3.1e-05

Same assay, conditions: peptide region: Unmod H4 variant; binder concentration: 500 nM

Row | Binder | peptide microarray binding signal
6 | KRHRKVLRDNIQG [Unmod H4 variant K R H R K V L R D N I Q G] | 0.0147 ± 0.00085
7 | VLRDNIQGITKPA [Unmod H4 variant V L R D N I Q G I T K P A] | 0.0293 ± 0.0022
8 | IQGITKPAIRRLA [Unmod H4 variant I Q G I T K P A I R R L A] | 0.0842 ± 0.0024
9 | GGVKRISGLIYEE [Unmod H4 variant G G V K R I S G L I Y E E] | 0.0107 ± 0.006
10 | ISGLIYEETRGVL [Unmod H4 variant I S G L I Y E E T R G V L] | 0.00776 ± 0.0036

Each binder was assayed against HaloTag-ING2 PHD (mouse Ing2 200-280) in the same assay as above. Settings: peptide region: Unmod H4 variant; binder concentration: 10 nM.
Summary of the method: as §1

Row | Binder | peptide microarray binding signal
11 | KRHRKVLRDNIQG [Unmod H4 variant K R H R K V L R D N I Q G] | 0.00549 ± 9.7e-05
12 | VLRDNIQGITKPA [Unmod H4 variant V L R D N I Q G I T K P A] | 0.0201 ± 0.00092
13 | IQGITKPAIRRLA [Unmod H4 variant I Q G I T K P A I R R L A] | 0.0565 ± 0.0092
14 | GGVKRISGLIYEE [Unmod H4 variant G G V K R I S G L I Y E E] | 0.00507 ± 0.0008
15 | ISGLIYEETRGVL [Unmod H4 variant I S G L I Y E E T R G V L] | 0.00233 ± 7.4e-05

Same assay, conditions: peptide region: Unmod H4 variant; binder concentration: 100 nM

Row | Binder | peptide microarray binding signal
16 | KRHRKVLRDNIQG [Unmod H4 variant K R H R K V L R D N I Q G] | 0.0208 ± 0.0048
17 | VLRDNIQGITKPA [Unmod H4 variant V L R D N I Q G I T K P A] | 0.0672 ± 0.0023
18 | IQGITKPAIRRLA [Unmod H4 variant I Q G I T K P A I R R L A] | 0.119 ± 0.019
19 | GGVKRISGLIYEE [Unmod H4 variant G G V K R I S G L I Y E E] | 0.0272 ± 0.027
20 | ISGLIYEETRGVL [Unmod H4 variant I S G L I Y E E T R G V L] | 0.00319 ± 0.00013

These binders were tested against anti-H3K4me3 antibody ab8580 in the same assay as above. Settings: peptide region: Unmod H4 variant; binder concentration: 1:2,000 dilution.
Summary of the method: as §1

Row | Binder | peptide microarray binding signal
21 | KRHRKVLRDNIQG [Unmod H4 variant K R H R K V L R D N I Q G] | 0.000774 ± 7e-06
22 | VLRDNIQGITKPA [Unmod H4 variant V L R D N I Q G I T K P A] | 0.0064 ± 0.00045
23 | IQGITKPAIRRLA [Unmod H4 variant I Q G I T K P A I R R L A] | 0.0125 ± 0.0012
24 | GGVKRISGLIYEE [Unmod H4 variant G G V K R I S G L I Y E E] | 0.000755 ± 7e-05
25 | ISGLIYEETRGVL [Unmod H4 variant I S G L I Y E E T R G V L] | 0.00109 ± 5.1e-05

Same assay, conditions: peptide region: Unmod H4 variant; binder concentration: 1:10,000 dilution

Row | Binder | peptide microarray binding signal
26 | KRHRKVLRDNIQG [Unmod H4 variant K R H R K V L R D N I Q G] | 0.00114 ± 1.2e-05
27 | VLRDNIQGITKPA [Unmod H4 variant V L R D N I Q G I T K P A] | 0.0089 ± 0.0011
28 | IQGITKPAIRRLA [Unmod H4 variant I Q G I T K P A I R R L A] | 0.0159 ± 0.0013
29 | GGVKRISGLIYEE [Unmod H4 variant G G V K R I S G L I Y E E] | 0.00126 ± 5.7e-05
30 | ISGLIYEETRGVL [Unmod H4 variant I S G L I Y E E T R G V L] | 0.00114 ± 1.2e-05

The binders below were run against anti-H3K9me3 antibody ab8898 in the same assay as above. Settings: peptide region: Unmod H4 variant; binder concentration: 1:2,000 dilution.
Summary of the method: as §1

Row | Binder | peptide microarray binding signal
31 | KRHRKVLRDNIQG [Unmod H4 variant K R H R K V L R D N I Q G] | 0.000604 ± 4.7e-05
32 | VLRDNIQGITKPA [Unmod H4 variant V L R D N I Q G I T K P A] | 0.00264 ± 0.00015
33 | IQGITKPAIRRLA [Unmod H4 variant I Q G I T K P A I R R L A] | 0.00663 ± 0.00078
34 | GGVKRISGLIYEE [Unmod H4 variant G G V K R I S G L I Y E E] | 0.000664 ± 7.4e-05
35 | ISGLIYEETRGVL [Unmod H4 variant I S G L I Y E E T R G V L] | 0.0004228 ± 4.1e-06

Same assay, conditions: peptide region: Unmod H4 variant; binder concentration: 1:10,000 dilution

Row | Binder | peptide microarray binding signal
36 | KRHRKVLRDNIQG [Unmod H4 variant K R H R K V L R D N I Q G] | 0.00104 ± 2.8e-05
37 | VLRDNIQGITKPA [Unmod H4 variant V L R D N I Q G I T K P A] | 0.00323 ± 9.4e-05
38 | IQGITKPAIRRLA [Unmod H4 variant I Q G I T K P A I R R L A] | 0.00957 ± 0.00076
39 | GGVKRISGLIYEE [Unmod H4 variant G G V K R I S G L I Y E E] | 0.000923 ± 3.4e-05
40 | ISGLIYEETRGVL [Unmod H4 variant I S G L I Y E E T R G V L] | 0.000807 ± 1.5e-05
